We go through two sequences from publication PMC7862700, “An all-to-all approach to the identification of sequence-specific readers for epigenetic DNA modifications on cytosine”.

Common to all, as to experiment: DAPPL (digital affinity profiling via proximity ligation, sequencing); 10 mM Tris-HCl pH 7.5, 50 mM NaCl, 1 mM DTT, 4% glycerol, room temperature, 30 min; GST-TFs on glutathione beads, 16-mer random dsDNA library, 0.1% formaldehyde crosslink after washing; high values mean tight binding
What all share (details): protein: recombinant; tags: N-terminal GST; dsDNA, one strand shown

The target of one assay is T1, FLI1 (Homo sapiens, UniProt Q01543 1-452).
T1 sequence: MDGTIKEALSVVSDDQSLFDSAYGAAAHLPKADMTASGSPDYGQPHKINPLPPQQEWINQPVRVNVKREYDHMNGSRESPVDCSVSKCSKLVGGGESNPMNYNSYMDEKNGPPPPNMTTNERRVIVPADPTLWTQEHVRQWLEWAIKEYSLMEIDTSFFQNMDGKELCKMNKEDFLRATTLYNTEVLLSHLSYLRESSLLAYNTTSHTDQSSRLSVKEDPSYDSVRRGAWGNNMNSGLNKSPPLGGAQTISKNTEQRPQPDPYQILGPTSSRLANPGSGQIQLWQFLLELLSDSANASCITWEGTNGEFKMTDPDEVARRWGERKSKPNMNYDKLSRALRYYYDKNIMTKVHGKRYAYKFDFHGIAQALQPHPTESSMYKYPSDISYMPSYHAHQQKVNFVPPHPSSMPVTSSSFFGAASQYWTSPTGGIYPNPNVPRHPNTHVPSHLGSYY
In a few lines: (§1)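 Sequencing on an Illumina NextSeq500 followed washing, crosslinking with 0.1% formaldehyde, proximity ligation (BsaI/T4 ligase, 1 h, 37 °C) and PCR amplification of pools that had been incubated for 30 min at room temperature with 200 nmole of a random double-stranded 16-mer DNA library in Tris/NaCl/DTT/glycerol buffer. Each pool held DNA-barcoded human transcription factors, expressed in yeast as GST fusions and captured on glutathione beads, plus a tag-only sample. Binding signal is a hexamer's read frequency for a factor divided by its frequency in the tag-only sample.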

In the next assay the target is T2, ELK1 (Homo sapiens, UniProt P19419 1-428).
T2 sequence: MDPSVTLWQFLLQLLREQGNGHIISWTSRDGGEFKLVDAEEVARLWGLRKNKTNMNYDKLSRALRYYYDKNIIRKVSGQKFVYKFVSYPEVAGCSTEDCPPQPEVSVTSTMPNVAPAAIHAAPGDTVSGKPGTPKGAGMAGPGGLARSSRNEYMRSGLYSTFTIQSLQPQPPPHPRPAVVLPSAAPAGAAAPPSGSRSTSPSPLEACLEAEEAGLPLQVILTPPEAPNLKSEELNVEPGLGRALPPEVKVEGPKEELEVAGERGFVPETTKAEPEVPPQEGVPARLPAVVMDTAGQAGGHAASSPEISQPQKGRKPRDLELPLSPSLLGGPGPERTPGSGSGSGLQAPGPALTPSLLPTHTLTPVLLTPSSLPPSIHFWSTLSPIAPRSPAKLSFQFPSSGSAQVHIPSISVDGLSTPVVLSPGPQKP
The procedure, abridged: as §1

In another assay the target is T3, GABPA (Homo sapiens, UniProt Q06546 1-454).
T3 sequence: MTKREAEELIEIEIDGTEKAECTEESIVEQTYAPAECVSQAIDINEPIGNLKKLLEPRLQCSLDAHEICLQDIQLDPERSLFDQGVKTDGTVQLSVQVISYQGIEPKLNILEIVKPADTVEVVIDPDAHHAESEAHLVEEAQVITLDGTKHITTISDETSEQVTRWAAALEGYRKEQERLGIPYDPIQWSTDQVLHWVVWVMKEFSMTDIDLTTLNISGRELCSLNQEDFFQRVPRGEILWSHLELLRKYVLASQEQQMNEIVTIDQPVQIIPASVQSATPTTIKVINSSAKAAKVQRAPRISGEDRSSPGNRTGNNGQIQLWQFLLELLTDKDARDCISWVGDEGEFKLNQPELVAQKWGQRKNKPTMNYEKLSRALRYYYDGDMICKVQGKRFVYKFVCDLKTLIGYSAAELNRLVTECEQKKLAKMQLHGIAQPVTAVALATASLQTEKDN
In a few lines:
as §1

The target in a further assay is T4, ERG (Homo sapiens, UniProt P11308 1-479).
T4 sequence: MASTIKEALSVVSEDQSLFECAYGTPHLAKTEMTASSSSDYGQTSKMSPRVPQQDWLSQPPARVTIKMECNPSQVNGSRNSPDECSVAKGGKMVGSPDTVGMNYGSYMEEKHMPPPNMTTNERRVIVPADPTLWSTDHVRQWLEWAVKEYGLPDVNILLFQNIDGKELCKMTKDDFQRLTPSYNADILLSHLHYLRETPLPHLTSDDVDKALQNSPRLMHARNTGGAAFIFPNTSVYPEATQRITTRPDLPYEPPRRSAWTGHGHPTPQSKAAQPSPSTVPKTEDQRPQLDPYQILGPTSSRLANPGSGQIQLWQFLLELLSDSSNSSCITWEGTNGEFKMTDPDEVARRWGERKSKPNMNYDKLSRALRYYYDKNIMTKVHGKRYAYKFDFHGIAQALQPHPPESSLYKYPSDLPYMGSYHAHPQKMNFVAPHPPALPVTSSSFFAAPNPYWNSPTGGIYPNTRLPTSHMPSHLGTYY
In a few lines: as §1

The target in the next assay is ELF1 (Homo sapiens, UniProt P32519 1-619). In a few lines: as §1
Another assay addresses T5, EHF (Homo sapiens, UniProt Q9NZC4 1-300).
T5 sequence: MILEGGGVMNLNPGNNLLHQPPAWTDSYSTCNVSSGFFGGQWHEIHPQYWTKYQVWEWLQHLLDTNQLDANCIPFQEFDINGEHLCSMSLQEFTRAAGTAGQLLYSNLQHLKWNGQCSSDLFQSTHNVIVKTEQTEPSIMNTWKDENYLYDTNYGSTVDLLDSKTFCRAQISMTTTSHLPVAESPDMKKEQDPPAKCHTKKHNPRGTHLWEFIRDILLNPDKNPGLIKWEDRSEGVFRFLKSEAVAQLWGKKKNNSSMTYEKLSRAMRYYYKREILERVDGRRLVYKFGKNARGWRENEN
The procedure, abridged:
as §1

The next assay deals with T6, ELK3 (Homo sapiens, UniProt P41970 1-407).
T6 sequence: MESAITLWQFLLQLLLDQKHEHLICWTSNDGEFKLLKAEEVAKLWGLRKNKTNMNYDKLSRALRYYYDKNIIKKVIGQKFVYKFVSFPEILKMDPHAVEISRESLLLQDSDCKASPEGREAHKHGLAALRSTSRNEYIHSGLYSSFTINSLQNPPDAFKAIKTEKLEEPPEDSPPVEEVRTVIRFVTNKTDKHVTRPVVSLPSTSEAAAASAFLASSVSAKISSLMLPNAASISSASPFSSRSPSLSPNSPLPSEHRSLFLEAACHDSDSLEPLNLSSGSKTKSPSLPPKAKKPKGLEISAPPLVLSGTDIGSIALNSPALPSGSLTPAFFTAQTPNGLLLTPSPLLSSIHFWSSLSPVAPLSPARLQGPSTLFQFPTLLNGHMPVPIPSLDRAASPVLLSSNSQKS
In a few lines:
as §1

A further assay addresses T7, FEV (Homo sapiens, UniProt Q99581 1-238).
T7 sequence: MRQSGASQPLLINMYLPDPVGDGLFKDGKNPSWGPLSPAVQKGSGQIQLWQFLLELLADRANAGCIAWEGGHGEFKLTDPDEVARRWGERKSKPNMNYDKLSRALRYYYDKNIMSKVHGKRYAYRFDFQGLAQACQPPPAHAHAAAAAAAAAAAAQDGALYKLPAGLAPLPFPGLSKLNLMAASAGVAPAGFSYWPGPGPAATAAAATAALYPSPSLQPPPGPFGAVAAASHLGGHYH
In a few lines:
as §1

The next assay concerns the target ETV5 (Homo sapiens, UniProt P41161 1-510). The procedure, abridged:
as §1

Another assay addresses T8, SPIC (Homo sapiens, UniProt Q8N5J4 1-248).
T8 sequence: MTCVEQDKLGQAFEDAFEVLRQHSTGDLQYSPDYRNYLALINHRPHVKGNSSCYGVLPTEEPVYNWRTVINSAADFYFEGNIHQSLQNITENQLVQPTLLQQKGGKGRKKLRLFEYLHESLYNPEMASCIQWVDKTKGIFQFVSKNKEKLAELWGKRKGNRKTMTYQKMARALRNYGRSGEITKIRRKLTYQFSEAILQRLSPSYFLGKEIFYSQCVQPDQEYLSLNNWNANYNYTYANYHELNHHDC
In a few lines:
as §1

The target of another assay is ELF4 (Homo sapiens, UniProt Q99607 1-663). The procedure, abridged:
as §1

The target in a further assay is T9, ELK4 (Homo sapiens, UniProt P28324-2 1-405).
T9 sequence: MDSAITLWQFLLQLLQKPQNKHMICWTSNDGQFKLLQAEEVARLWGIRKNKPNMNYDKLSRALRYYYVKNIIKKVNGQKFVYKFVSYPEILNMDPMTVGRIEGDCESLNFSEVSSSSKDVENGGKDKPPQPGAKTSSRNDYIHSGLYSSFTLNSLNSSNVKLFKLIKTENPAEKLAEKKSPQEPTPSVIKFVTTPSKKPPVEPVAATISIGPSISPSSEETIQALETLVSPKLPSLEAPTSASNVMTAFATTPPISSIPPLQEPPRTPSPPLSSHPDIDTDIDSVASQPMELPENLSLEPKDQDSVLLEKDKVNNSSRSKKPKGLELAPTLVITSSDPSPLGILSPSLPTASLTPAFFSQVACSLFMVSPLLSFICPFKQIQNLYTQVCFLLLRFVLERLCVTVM
In a few lines:
as §1

The target of the next assay is T10, ETV2 (Homo sapiens, UniProt O00321 1-342).
T10 sequence: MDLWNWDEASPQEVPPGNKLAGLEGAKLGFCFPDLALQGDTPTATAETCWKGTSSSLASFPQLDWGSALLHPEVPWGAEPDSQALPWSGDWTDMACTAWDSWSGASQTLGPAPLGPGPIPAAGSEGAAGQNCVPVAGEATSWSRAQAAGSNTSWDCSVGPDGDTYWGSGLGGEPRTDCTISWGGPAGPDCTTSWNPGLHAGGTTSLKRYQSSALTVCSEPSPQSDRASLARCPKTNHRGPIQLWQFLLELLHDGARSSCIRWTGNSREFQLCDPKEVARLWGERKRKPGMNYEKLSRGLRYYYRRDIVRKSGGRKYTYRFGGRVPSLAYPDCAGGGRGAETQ
The procedure, abridged:
as §1

Another assay has as its target T11, ELF3 (Homo sapiens, UniProt P78545 1-371).
T11 sequence: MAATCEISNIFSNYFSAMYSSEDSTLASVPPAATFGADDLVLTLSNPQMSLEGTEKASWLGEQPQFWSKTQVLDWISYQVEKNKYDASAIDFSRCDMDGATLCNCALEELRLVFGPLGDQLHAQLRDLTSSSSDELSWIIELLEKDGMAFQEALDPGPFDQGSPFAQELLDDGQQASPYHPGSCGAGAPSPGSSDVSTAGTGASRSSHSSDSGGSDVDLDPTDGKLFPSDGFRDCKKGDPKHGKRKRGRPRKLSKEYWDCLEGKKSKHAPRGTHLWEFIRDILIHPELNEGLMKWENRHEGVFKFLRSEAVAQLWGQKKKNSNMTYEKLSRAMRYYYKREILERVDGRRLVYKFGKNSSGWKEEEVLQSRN
In a few lines: as §1

The target of a further assay is ETV1 (Homo sapiens, UniProt P50549 1-477). In a few lines: as §1
The next assay concerns the target SPI1 (Homo sapiens, UniProt P17947 1-270). In a few lines:
as §1

For a further assay, the target named is SPIB (Homo sapiens, UniProt Q01892 1-262). In a few lines:
as §1

ETV1, sequence (P50549 whole entry): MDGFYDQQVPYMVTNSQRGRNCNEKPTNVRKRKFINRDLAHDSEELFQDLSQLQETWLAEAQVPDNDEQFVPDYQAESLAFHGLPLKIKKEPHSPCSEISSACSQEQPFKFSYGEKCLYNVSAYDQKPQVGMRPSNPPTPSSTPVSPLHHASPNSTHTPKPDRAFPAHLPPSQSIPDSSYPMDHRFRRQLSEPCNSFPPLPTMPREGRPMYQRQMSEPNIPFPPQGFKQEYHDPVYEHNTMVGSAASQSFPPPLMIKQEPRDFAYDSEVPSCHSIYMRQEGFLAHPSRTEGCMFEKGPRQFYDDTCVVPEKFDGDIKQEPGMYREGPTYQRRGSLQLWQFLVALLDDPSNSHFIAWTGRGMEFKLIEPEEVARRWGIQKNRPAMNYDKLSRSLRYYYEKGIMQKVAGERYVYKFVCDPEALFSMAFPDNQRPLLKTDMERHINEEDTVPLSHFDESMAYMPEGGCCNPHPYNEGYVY
ELF1, sequence (P32519 whole entry): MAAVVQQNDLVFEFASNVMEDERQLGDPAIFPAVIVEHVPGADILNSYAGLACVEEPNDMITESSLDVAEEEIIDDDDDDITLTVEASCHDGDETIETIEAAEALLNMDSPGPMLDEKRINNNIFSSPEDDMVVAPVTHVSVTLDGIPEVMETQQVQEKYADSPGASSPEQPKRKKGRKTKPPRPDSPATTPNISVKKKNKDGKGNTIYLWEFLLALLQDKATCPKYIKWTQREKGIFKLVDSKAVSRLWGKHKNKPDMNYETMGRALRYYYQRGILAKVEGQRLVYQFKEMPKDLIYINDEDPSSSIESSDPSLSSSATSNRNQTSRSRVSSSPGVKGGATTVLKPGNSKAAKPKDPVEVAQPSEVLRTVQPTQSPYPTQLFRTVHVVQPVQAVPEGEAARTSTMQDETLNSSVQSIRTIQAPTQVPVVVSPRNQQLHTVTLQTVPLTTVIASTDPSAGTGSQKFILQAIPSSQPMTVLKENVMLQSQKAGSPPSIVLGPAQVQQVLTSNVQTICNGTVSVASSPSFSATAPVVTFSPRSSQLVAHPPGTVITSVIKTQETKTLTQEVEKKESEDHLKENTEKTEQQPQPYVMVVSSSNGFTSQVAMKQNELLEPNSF
ELF4, sequence (Q99607 whole entry): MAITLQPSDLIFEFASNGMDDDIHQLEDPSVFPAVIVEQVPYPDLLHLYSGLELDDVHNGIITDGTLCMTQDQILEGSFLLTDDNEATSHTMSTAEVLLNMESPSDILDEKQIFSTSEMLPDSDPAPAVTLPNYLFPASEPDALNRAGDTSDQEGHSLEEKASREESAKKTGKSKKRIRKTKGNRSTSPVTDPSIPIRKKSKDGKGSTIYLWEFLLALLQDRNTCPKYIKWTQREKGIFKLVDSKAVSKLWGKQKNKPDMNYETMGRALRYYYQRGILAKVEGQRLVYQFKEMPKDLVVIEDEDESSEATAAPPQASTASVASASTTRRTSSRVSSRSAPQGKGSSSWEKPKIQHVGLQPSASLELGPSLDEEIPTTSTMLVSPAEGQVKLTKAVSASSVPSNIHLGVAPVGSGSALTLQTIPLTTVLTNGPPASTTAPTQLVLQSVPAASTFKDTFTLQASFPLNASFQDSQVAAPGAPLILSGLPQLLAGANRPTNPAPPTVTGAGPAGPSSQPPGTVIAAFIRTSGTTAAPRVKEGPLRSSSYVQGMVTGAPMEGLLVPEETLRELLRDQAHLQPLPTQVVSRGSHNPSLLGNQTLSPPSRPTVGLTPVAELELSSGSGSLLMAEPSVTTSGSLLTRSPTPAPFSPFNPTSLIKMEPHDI
ETV5, sequence (P41161 whole entry): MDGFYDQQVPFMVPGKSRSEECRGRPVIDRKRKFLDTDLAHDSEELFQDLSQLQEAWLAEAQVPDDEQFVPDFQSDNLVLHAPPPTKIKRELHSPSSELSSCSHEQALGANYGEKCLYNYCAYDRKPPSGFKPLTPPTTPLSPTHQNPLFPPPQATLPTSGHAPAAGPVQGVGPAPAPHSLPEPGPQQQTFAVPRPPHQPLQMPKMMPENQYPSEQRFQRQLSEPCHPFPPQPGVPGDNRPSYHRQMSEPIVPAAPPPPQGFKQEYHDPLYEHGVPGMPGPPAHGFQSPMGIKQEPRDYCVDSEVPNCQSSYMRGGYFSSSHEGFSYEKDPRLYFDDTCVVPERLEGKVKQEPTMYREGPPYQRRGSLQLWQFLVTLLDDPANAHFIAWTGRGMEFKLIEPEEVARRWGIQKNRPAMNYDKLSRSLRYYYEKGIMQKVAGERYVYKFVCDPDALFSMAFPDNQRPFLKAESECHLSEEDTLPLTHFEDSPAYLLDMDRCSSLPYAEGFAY
SPIB, sequence (Q01892 whole entry): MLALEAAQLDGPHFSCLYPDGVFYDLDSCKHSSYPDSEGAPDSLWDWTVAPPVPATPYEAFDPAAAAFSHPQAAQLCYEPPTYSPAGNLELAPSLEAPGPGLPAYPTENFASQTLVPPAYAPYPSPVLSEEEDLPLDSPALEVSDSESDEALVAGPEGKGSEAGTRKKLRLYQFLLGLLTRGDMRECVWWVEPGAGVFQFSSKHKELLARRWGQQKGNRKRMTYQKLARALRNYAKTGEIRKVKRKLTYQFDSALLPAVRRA

With CTACAG, the binding signal with FLI1 is 1.17 fold enrichment (6-mer frequency, TF over GST control); with ELK1, 1.01 fold enrichment (6-mer frequency, TF over GST control); in the assay with GABPA, 1.16 fold enrichment (6-mer frequency, TF over GST control); with ERG it was 1.03 fold enrichment (6-mer frequency, TF over GST control); with ELF1 it was 1.08 fold enrichment (6-mer frequency, TF over GST control); with EHF, 1.05 fold enrichment (6-mer frequency, TF over GST control). The binding signal with ELK3 was 1.08 fold enrichment (6-mer frequency, TF over GST control); with FEV, 1.04 fold enrichment (6-mer frequency, TF over GST control); with ETV5 it was 1.07 fold enrichment (6-mer frequency, TF over GST control); with SPIC, 1.04 fold enrichment (6-mer frequency, TF over GST control); with ELF4 it was 1.02 fold enrichment (6-mer frequency, TF over GST control); in the assay with ELK4, 1.07 fold enrichment (6-mer frequency, TF over GST control). Moreover, the binding signal in the assay with ETV2 was 1.02 fold enrichment (6-mer frequency, TF over GST control); with ELF3 it was 1 fold enrichment (6-mer frequency, TF over GST control); with ETV1, 1.06 fold enrichment (6-mer frequency, TF over GST control).
On to TGACTG, for which the binding signal with FLI1 was 1.13 fold enrichment (6-mer frequency, TF over GST control); with ELK1, 1.09 fold enrichment (6-mer frequency, TF over GST control); with GABPA it was 1.16 fold enrichment (6-mer frequency, TF over GST control); with ERG it was 1.01 fold enrichment (6-mer frequency, TF over GST control); with ELF1, 1.05 fold enrichment (6-mer frequency, TF over GST control); with SPI1, 1.1 fold enrichment (6-mer frequency, TF over GST control). The binding signal in the assay with SPIB was 1.11 fold enrichment (6-mer frequency, TF over GST control); with FEV, 1.05 fold enrichment (6-mer frequency, TF over GST control); in the assay with ETV5, 1.03 fold enrichment (6-mer frequency, TF over GST control); with SPIC it was 1.03 fold enrichment (6-mer frequency, TF over GST control); in the assay with ELF4 it was 1.09 fold enrichment (6-mer frequency, TF over GST control); with ELK4, 1.16 fold enrichment (6-mer frequency, TF over GST control). In addition, the binding signal with ETV2 was 1.09 fold enrichment (6-mer frequency, TF over GST control); in the assay with ELF3, 1.04 fold enrichment (6-mer frequency, TF over GST control); with ETV1 it was 1.03 fold enrichment (6-mer frequency, TF over GST control).
